# Where a name gives a salt, the structure may show the parent alone. ± gives the standard deviation of the averaged measurements.
# System: Escherichia coli ATCC BAA-2469
# Test: percent growth inhibition of drug + antibiotic vs DMSO control; higher = more growth inhibition
# Conditions: antibiotic (0.125x MIC): ciprofloxacin; 7 µM
# Experimental: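 Prestwick drugs tested at 20 uM and 7 uM with an antibiotic at 0.125x MIC (16 mg/L when MIC >128 mg/L) against E. coli ATCC BAA-2469 (NDM-1) in CAMHB, 384-well plates, duplicate runs. Percent growth inhibition was computed from OD600 (24 h minus 0 h) relative to DMSO wells. Drug + DMSO-only wells are also given. […]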
row,Structure (SMILES),percent growth inhibition [%]
1,NCC1(CC(=O)O)CCCCC1 [Gabapentin],4.43 ± 4.2
2,O=C([O-])c1ccccc1-c1c2cc(Br)c(=O)cc-2oc2[c]([Hg+])c([O-])c(Br)cc12.[Na+].[Na+].[OH-] [Merbromin],0.00817 ± 2.1

# Same assay, conditions: antibiotic (0.125x MIC): ciprofloxacin; 20 µM
row,Structure (SMILES),percent growth inhibition [%]
1,NCC1(CC(=O)O)CCCCC1 [Gabapentin],9.67 ± 14

# Same assay, conditions: antibiotic (0.125x MIC): gentamicin; 7 µM
row,Structure (SMILES),percent growth inhibition [%]
1,O=C(CCCN1CCC2(CC1)C(=O)NCN2c1ccccc1)c1ccc(F)cc1 [Spiperone],7.21 ± 1
2,C[C@]12CC[C@H](O)C[C@@H]1CC[C@@H]1[C@@H]2CC[C@]2(C)C(=O)CC[C@@H]12 [Epiandrosterone],0.433 ± 1.2

# Same assay, conditions: antibiotic (0.125x MIC): meropenem; 7 µM
row,Structure (SMILES),percent growth inhibition [%]
1,NCC1(CC(=O)O)CCCCC1 [Gabapentin],-2.95 ± 1.7
2,O=C([O-])c1ccccc1-c1c2cc(Br)c(=O)cc-2oc2[c]([Hg+])c([O-])c(Br)cc12.[Na+].[Na+].[OH-] [Merbromin],0.439 ± 4

# Same assay, conditions: antibiotic (0.125x MIC): meropenem; 20 µM
row,Structure (SMILES),percent growth inhibition [%]
1,Oc1cc(Cl)ccc1Oc1ccc(Cl)cc1Cl [Triclosan],97 ± 4.5
2,CN1[C@@H]2CC[C@H]1C[C@@H](OC(=O)C(CO)c1ccccc1)C2 (some centres undefined) [Atropine sulfate monohydrate],0.268 ± 1.2

# Reference: the supplement of paper PMC6658780
